# From the supplement of paper PMC11060735
# Values joined by “and” are separate entries in the source; they are usually repeats but may differ in a detail not shown here. Equal entries are not always repeated. Structures can show the parent of a compound that is named as a salt. The campaign covered roughly 1,800 compounds. About 50 (3%) showed activity. The full list was thinned out, with actives kept by preference. A number with no mark means an inactive call.
# Test system: mouse p16Ink4a+/- lung fibroblasts (INKBRITE, bleomycin-injured)
# Assay: percentage of GFP+ (p16Ink4a+) fibroblasts among all cells in well; higher = less depletion of p16Ink4a+ cells, active = 20 or less
# Details: 1 µM; 3 days
row,Compound,percentage of GFP+
1,C#Cc1cccc(Nc2ncnc3cc(OCCOC)c(OCCOC)cc23)c1 [Erlotinib],7.35% (active)
2,CC(C)C[C@H](NC(=O)[C@H](CCc1ccccc1)NC(=O)CN1CCOCC1)C(=O)N[C@@H](Cc1ccccc1)C(=O)N[C@@H](CC(C)C)C(=O)[C@@]1(C)CO1 [Carfilzomib],4.67% (active)
3,Clc1cccc(Cl)c1NC1=NCCN1 [Clonidine],51.5%
4,Cn1cc(C2=C(c3cn(CCCSC(=N)N)c4ccccc34)C(=O)NC2=O)c2ccccc21,58.4%
5,Cc1ccc(C(=O)Nc2ccc(CN3CCN(C)CC3)c(C(F)(F)F)c2)cc1C#Cc1cnc2cccnn12 [Ponatinib],31.2%
6,COc1cc([C@@H]2c3cc4c(cc3[C@@H](O[C@@H]3O[C@@H]5CO[C@@H](c6cccs6)O[C@H]5[C@H](O)[C@H]3O)[C@H]3COC(=O)[C@H]23)OCO4)cc(OC)c1O [Teniposide],21.1%
7,COc1cc(OC)c(/C=C/S(=O)(=O)Cc2ccc(OC)c(NCC(=O)O)c2)c(OC)c1 [Rigosertib],27.9%
8,C[C@@H]1CN(CC(=O)Nc2ccc3c(c2)Cc2cccc(-c4cc(=O)cc(N5CCOCC5)o4)c2S3)C[C@H](C)O1,44.7%
9,CCCCOc1ccc(C(=O)CCN2CCCCC2)cc1 [Dyclonine],47.1%
10,Clc1ccc(C2(c3ccc(-c4cn[nH]c4)cc3)CCNCC2)cc1,43.8%
11,Cn1cc(CNCC2CCN(c3ncc(C(=O)NO)cn3)CC2)c2ccccc21 [Quisinostat],1.92% (active)
12,CC(=O)SCC(Cc1ccccc1)C(=O)NCC(=O)OCc1ccccc1 (stereo not drawn) [Racecadotril],45%
13,Cc1nc(O)c(C#N)cc1-c1ccncc1 [Milrinone],37.8%
14,Nc1nc(Cl)nc2c1ncn2[C@@H]1O[C@H](CO)[C@@H](O)[C@@H]1F [Clofarabine],35.5%
15,CCCCCCCCCCCC1=C(O)C(O)=CC(=O)C1=O [Embelin],51.4%
16,COc1ccc(NS(=O)(=O)c2sc3ccc(Cl)cc3c2C)cc1N1CCNCC1,59.1%
17,C=CCc1cc(OC)c(O)c(C(=O)NCCO)c1 [Alibendol],42.5%
18,CC(C)c1cc(C(=O)N2Cc3ccc(CN4CCN(C)CC4)cc3C2)c(O)cc1O [Onalespib],9.46% (active)
19,CNC(=O)c1cc(Oc2ccc(NC(=O)Nc3cc(C(C)(C)C)nn3-c3ccc4ncccc4c3)c(F)c2)ccn1 [Rebastinib],39.9%
20,COc1ccc(-c2ccc3c(N4CCOCC4)nc(N4C[C@@H](C)O[C@@H](C)C4)nc3n2)cc1CO,23.7%
21,CCC(=O)N1CCN(c2ccc(-n3c(=O)ccc4cnc5ccc(-c6cnc7ccccc7c6)cc5c43)cc2C(F)(F)F)CC1 [Torin 1],46%
22,CC1(C)CCC(C)(C)c2cc(NC(=O)c3ccc(C(=O)O)cc3)ccc21 [Tamibarotene],28.2%
23,O=C(O)c1cc(N=Nc2ccc(O)c(C(=O)O)c2)ccc1O [Olsalazine],43.3%
24,CC(C)C[C@H](NC(=O)[C@H](Cc1ccccc1)NC(=O)c1cnccn1)B(O)O [Bortezomib],5.29% (active)

row,Compound,percentage of GFP+
1,CC(C)(C)c1cnc(CSc2cnc(NC(=O)C3CCNCC3)s2)o1,28.7%
2,CC(C)c1cc(-c2nnc(O)n2-c2ccc3c(ccn3C)c2)c(O)cc1O [Ganetespib],4.48% (active)
3,COc1cc2nc(N3CCN(C(=O)C4COc5ccccc5O4)CC3)nc(N)c2cc1OC (stereo not drawn) [Doxazosin],44.1%
4,CC(C)(C)C(=O)OCOP(=O)(COCCn1cnc2c(N)ncnc21)OCOC(=O)C(C)(C)C [Adefovir Dipivoxil],19.4% (active)
5,CC[C@]1(O)C[C@@H]2CN(CCc3c([nH]c4ccccc34)[C@@](C(=O)OC)(c3cc4c(cc3OC)N(C)[C@@H]3C45CCN4CC=C[C@](CC)([C@H]45)[C@@H](OC(C)=O)[C@]3(O)C(=O)OC)C2)C1 (stereo partly drawn) [Vinblastine],24.8%
6,COc1cccc2c1C(=O)c1c(O)c3c(c(O)c1C2=O)C[C@@](O)(C(C)=O)C[C@@H]3O[C@H]1C[C@H](N)[C@H](O)[C@H](C)O1 [Daunorubicin],24.3%
7,COc1ccc2c(c1)c(C1=C(c3c[nH]c4ccccc34)C(=O)NC1=O)cn2CCCN(C)C,60.7%
8,"Cc1ccc(NC(=O)c2ccc(CN3CCN(C)CC3)cc2)cc1Nc1nccc(-c2cccnc2)n1 [Imatinib, Imatinib Mesylate]",32.5% and 39%
9,CN1CC[C@H](c2c(O)cc(O)c3c(=O)cc(-c4ccccc4Cl)oc23)[C@H](O)C1 [Flavopiridol],4.28% (active)
10,CO/N=C(/C(=O)N[C@@H]1C(=O)N2C(C(=O)O)=C(CSC(=O)c3ccco3)CS[C@H]12)c1csc(N)n1 [Ceftiofur HCl],39.5%
11,CCCSc1nc(N[C@@H]2C[C@H]2c2ccc(F)c(F)c2)c2nnn([C@@H]3C[C@H](OCCO)[C@@H](O)[C@H]3O)c2n1 [Ticagrelor],30.8%
12,COc1cccc2c1C(=O)c1c(O)c3c(c(O)c1C2=O)C[C@@](O)(C(=O)CO)C[C@@H]3O[C@H]1C[C@H](N)[C@H](O)[C@H](C)O1 [Doxorubicin],25.2%
13,Cn1c(=O)n(-c2ccc(C(C)(C)C#N)cc2)c2c3cc(-c4cnc5ccccc5c4)ccc3ncc21 [Dactolisib],36%
14,CC(C(=O)O)c1ccc2c(c1)[nH]c1ccc(Cl)cc12 (stereo not drawn) [Carprofen],45.4%
15,CC(=O)Nc1ccc(C(=O)Nc2ccccc2N)cc1 [Tacedinaline],34.9%
16,CC1(C)CC(=O)c2c(C(F)(F)F)nn(-c3ccc(C(N)=O)c(N[C@H]4CC[C@H](O)CC4)c3)c2C1,6.92% (active)
17,CN1CCN(CCOc2cc(OC3CCOCC3)c3c(Nc4c(Cl)ccc5c4OCO5)ncnc3c2)CC1 [Saracatinib],46.2%
18,CC(C)c1cc(C(C)C)c(CC(=O)NS(=O)(=O)Oc2c(C(C)C)cccc2C(C)C)c(C(C)C)c1 [Avasimibe],53.1%
19,CCN1/C(=C/C(C)=O)Sc2ccc(OC)cc21,50.3%
20,NC(=S)N/N=C/c1ncccc1N [Triapine],17.4% (active)
21,N[C@@H](CC(=O)N1CCn2c(nnc2C(F)(F)F)C1)Cc1cc(F)c(F)cc1F [Sitagliptin],44.6%
22,CN1CCN(CCCN2c3ccccc3Sc3ccc(C(F)(F)F)cc32)CC1 [Trifluoperazine],52%
23,COc1cc(-c2ncn(/C=C\C(=O)OC(C)C)n2)cc(C(F)(F)F)c1,14.1% (active)
24,CC[C@H](C)[C@H]1O[C@]2(CC[C@@H]1C)C[C@@H]1C[C@@H](C/C=C(\C)[C@@H](O[C@H]3C[C@H](OC)[C@@H](O[C@H]4C[C@H](OC)[C@@H](O)[C@H](C)O4)[C@H](C)O3)[C@@H](C)/C=C/C=C3\CO[C@@H]4[C@H](O)C(C)=C[C@@H](C(=O)O1)[C@]34O)O2 [Ivermectin],37.9%
